Compound activity from PubChem.
VACV Venus inh: vaccinia inhibition (Venus reporter); Vaccinia virus Venus reporter expression, fluorescence; Potency, µM (titrated, usually from 36.5 µM), for inactives: at the top dose activity change, negative = inhibition, most hits filed as inhibitors; hit rate 0.46% among 330,000; calls by dose curve; tested in A549 cells; also: nearly all actives have a fitted effect of over 30% in size
Pf growth 48h: P. falciparum growth inhibition at 48 hours (one generation). hit rate 5.9% among 310,000. Potency, µM (highest dose often 28.7 µM), without a hit: at the highest dose activity change, negative = inhibition, actives largely listed as inhibitors. AID 504832. P. falciparum luciferase growth in erythrocytes, 48 h
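Luciferase-expressing P. falciparum in infected erythrocytes (2% hematocrit, 0.1% parasitemia final) in RPMI 1640/0.5% Albumax were exposed to compound for 48 hours at 37 C, 5% CO2; growth read as luminescence.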
VACV mCherry inh: vaccinia inhibition (mCherry reporter); Vaccinia virus mCherry reporter infection, fluorescence; Potency, µM (top dose mostly 36.5 µM), for the others: at the highest dose activity change, negative = inhibition, usual class: inhibitors; hit rate 0.63% among 310,000; AID 720579; calls by dose curve; tested in A549 cells; also: nearly all actives have a fitted effect of over 35% in size
AMA1 RON2 block: inhibitors of Plasmodium falciparum AMA1-RON2 interaction. AlphaScreen AMA1-biotinylated RON2 peptide binding. Potency, µM (doses to about 58.2 µM), for inactives: at the highest dose activity change, negative = inhibition, usual class: inhibitors. hit rate 0.2% among 360,000;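 also: 0% = vehicle wells and -100% = peptide control; nearly all actives have a fitted effect of over 45% in size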
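AMA1 (3D7) with his tag at 25 nM final met compounds first, then biotinylated RON2 peptide at 25 nM; detection used donor plus acceptor beads, 10 µg/mL apiece, read by AlphaScreen after 30 min at room temperature.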
Pf growth 96h: inhibits malaria parasite growth, 96 h. Potency, µM (top dose mostly 28.7 µM), inactives show at the top dose activity change, negative = inhibition, actives largely listed as inhibitors. P. falciparum luciferase reporter growth, 96 h. hit rate 6.9% among 320,000
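Readout is luminescence from an integrated firefly luciferase in P. falciparum. Red cells, 2% hematocrit and 0.05% parasitemia final, were cultured with compound through two parasite generations (96 hours) at 37 C, 5% CO2.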
An asterisk follows results filed as active; i = inactive; ? = inconclusive; / = no result shown; [ ] = another dose, or the depositor's remark. A selection: hits, their analogues and other compounds. The true share with any hit is near 8.7%. Unless noted, calls follow the shape of the dose curve; as a rule, active = well fitted curve in the direction sought with a large enough effect; inconclusive = small, poorly fitted or top-dose-only effect, or another doubt; inactive = no such curve, though single readings can be large; an effect the other way counts as inactive or inconclusive. Unless noted, % is scaled to controls: 0 for no effect and ±100 for the full control effect; potency is read from the fitted curve at half-maximal effect.

SMILES	VACV Venus inh	Pf growth 48h	VACV mCherry inh	AMA1 RON2 block	Pf growth 96h
CCOC(=O)c1[nH]c(CSc2nnc(-c3ccncc3)n2CCOC)c(C(=O)OCC)c1C	-6%	0%	-15%	-16%	?
COC(=O)C(CCSC)NC(=O)Cn1ncc2c(=O)oc3ccc(C)cc3c21 (stereo not drawn)	3%	24%	-14%	10%	15µM*
Cc1cc(=O)n(CC(=O)NC(C)c2ccccc2)c2c1c(C)nn2-c1cccc(F)c1 (stereo not drawn)	-4%	/	-1%	/	/
CN(Cc1ccccc1)C(=O)Cn1ncc2c3ccccc3n(Cc3cccc(Cl)c3)c2c1=O	-15%	/	-5%	/	/
OCc1cn(Cc2ccc(O)c3ncccc23)cn1	/	5.2µM*	/	/	6.6µM*
Cc1cccc(N(Cc2ccccc2)C(=O)c2ccc(F)c(S(=O)(=O)N3CCOCC3)c2)c1	-16%	12µM*	-1%	18%	12µM*
CC1CCN(CCNC(=O)C2CCCN(c3ncnc4c3nc3n4CCCCC3)C2)CC1 (stereo not drawn)	-6%	-8%	-9%	-7%	2.9µM*
COc1cccc(CNc2ncc(C(=O)Nc3cc(OC)c(OC)c(OC)c3)c(C)n2)c1	/	10µM*	/	6%	?
Cc1ccc(NC(=O)c2cc(-c3cc(Cl)ccc3O)n[nH]2)cc1C	/	1.9µM*	/	59%	1.7µM*
COc1cc(NCc2ccc3nc(N)nc(N)c3c2C)cc(OC)c1OC	/	0.006µM*	/	/	0.0048µM*
O=C(Cn1ncn2c(cc3sccc32)c1=O)NCCc1ccccc1	-9%	/	3%	/	/
CCN(CC)CCN1C(=O)c2ccccc2NC1c1cccc(F)c1 (stereo not drawn)	/	?	/	3%	/
CCOC(=O)[C@H]1[C@H]2COc3ccc(Cl)cc3[C@@H]2N2C(=O)CN(Cc3ccc(C)cc3)C(=O)[C@@]12C	?	12µM*	-3%	-4%	?
O=C(Nc1ccc2c(c1)OCCO2)C1CCN(C(=O)c2ccc(Br)cc2)CC1	-6%	-2%	-14%	-11%	2.6µM*
Cc1ccc(-n2cc(CNCCn3nc(C)cc3C)c(-c3ccc(F)cc3)n2)cc1	?	?	-16%	-5%	-6%
COc1cc(C(=O)Nc2ccc3ccccc3c2)cc(OC)c1OC	-20%	5.2µM*	-3%	-8%	1.7µM*
COCC(C)NC(=O)Cc1ccc(F)cc1 (stereo not drawn)	-2%	-15%	-1%	-3%	9.3µM*
CCOc1ccc(C(=O)Nc2cccc(-n3cnnn3)c2)cc1OCC	-13%[7.34 µM]	?	-13%[7.34 µM]	1%	-20%
CCN(C(=O)CCn1cnc2onc(-c3ccc(F)cc3)c2c1=O)c1ccc(OC)cc1	-8%	/	-20%	/	/
O=C(Nc1ccc(F)cc1)Nc1sccc1-c1nc2ccccc2s1	-9%[7.34 µM]	8.3µM*	i[7.34 µM]	50%	?
CCc1ccc(-c2cc(C)no2)cc1S(=O)(=O)Nc1cccc(CN2CCCC2)c1	/	9.3µM*	/	5%	-32%
COc1ccccc1NS(=O)(=O)c1ccc(C(=O)NCC(c2ccc(F)cc2)N2CCOCC2)cc1 (stereo not drawn)	/	/	/	3%	/
O=C(c1cnn2c1NC(c1ccc(Br)cc1)CC2C(F)(F)F)N1CCN2CCCC2C1 (stereo not drawn)	-18%	?	?	-23%	?
CCCn1c(NC(=O)c2ccccc2)nc2ccccc21	?	?	?	29%	54%
CCS(=O)(=O)N1CC(=O)N(c2ccc(C)c(C)c2)C(C)(C(=O)NC2CCCCC2)C1 (stereo not drawn)	-14%	/	-17%	/	/
COc1ccc(OCCNc2cc(N3CCOCC3)ccc2[N+](=O)[O-])cc1	?	-15%	11µM*	-16%	?
Cc1nn(-c2ccccc2)c2c1C(c1ccc(O)c(O)c1)N1C(=N2)C(Nc2ccccc2)=Nc2ccccc21 (stereo not drawn)	-3%	10µM*	i	-2%	10µM*
CCN(CC)S(=O)(=O)c1ccc(N2CCCCC2)c(NC(=O)/C=C/c2cc(OC)c(OC)c(OC)c2)c1	-11%	?	-19%	7%	10µM*
